{"source": "PubChem BioAssay AID1259415", "about": "(National Center for Advancing Translational Sciences (NCATS), 2018)", "note": "About 18,000 (4.4%) of roughly 410,000 compounds were called active. Another 7% or so got no clear call; they are omitted. Shown is part of a subset that was picked to be rich in actives. Values without a mark were called inactive. Rule as the data show it: active = activity change below about -60%; inconclusive = no clear call, values can overlap the other calls; inactive = above about -39%. % is scaled to controls: 0 for no effect and ±100 for the full control effect.", "data": [{"assay": "qHTS Assay for inhibitors of the human cytomegalovirus (HCMV)", "conditions": "HFF cells, HCMV-luciferase reporter, 72 h; at 57.5 µM; stronger effect = lower value", "summary_of_the_method": "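Luciferase read-out from HCMV-luciferase-infected HFFs (MOI 1 PFU/cell) 72 h post infection at 37C; compounds added after 16 h cell attachment; activity normalized between buffer-only basal and Salinomycin (10uM) inhibitor controls.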", "values": [{"smiles": "CCOc1ccc(NC(=O)c2c(NC(=O)Cc3ccccc3)sc3c2CCC(C)C3)cc1", "note": "(stereo unspecified)", "activity change, negative = inhibition": "-34.6%"}, {"smiles": "CCc1nc(-c2cc(S(=O)(=O)N3CCN(c4ccc(OC)cc4)CC3)ccc2OC)no1", "activity change, negative = inhibition": "48.2%"}, {"smiles": "Cc1cc(C)n(-c2nnc(N3CCN(c4ccccc4)CC3)nn2)n1", "activity change, negative = inhibition": "-11.6%"}, {"smiles": "C#CCN(C[C@@H]1[C@@H](OC(=O)NC2CC2)[C@@H](OC(=O)NC2CC2)Cn2c(=O)ccc(=O)n21)S(=O)(=O)c1ccc(C)cc1", "activity change, negative = inhibition": "-96.3% (active)"}, {"smiles": "COc1ccc(CCCNC(=O)C2Cc3c(-c4cccc(C(N)=O)c4)ccnc3O2)cc1", "note": "(stereo unspecified)", "activity change, negative = inhibition": "-20.5%"}, {"smiles": "CC1(C)OC(=O)C2=C(C[C@@H](C3CC3)O[C@H]2c2ccc(Cl)cc2)O1", "activity change, negative = inhibition": "-11.9%"}, {"smiles": "CCOC(=O)c1cccc(NC(=O)c2ccc(F)cc2F)c1", "activity change, negative = inhibition": "17.1%"}, {"smiles": "O=C(OCCO)c1cc(Cl)c(C(=O)OCCO)cc1Cl", "activity change, negative = inhibition": "-29.4%"}, {"smiles": "CC(C)Oc1ccc(S(=O)(=O)N2CCOCC2)cc1NC(=O)C1CCCC1", "activity change, negative = inhibition": "36.7%"}, {"smiles": "O=C(NCc1ccc(Cl)cc1)C1CCN(S(=O)(=O)c2cccs2)CC1", "activity change, negative = inhibition": "-33.3%"}, {"smiles": "COc1cccc(CN2CCc3nc(SCC(=O)Nc4ccccc4)[nH]c(=O)c3C2)c1", "activity change, negative = inhibition": "4.11%"}, {"smiles": "COc1ccc(Cc2nc3ccc(C(=O)NCc4ccc(OC)cc4OC)cc3o2)cc1", "activity change, negative = inhibition": "-12.1%"}, {"smiles": "O=C(Nc1cccn(Cc2ccccc2Cl)c1=O)NC1CCCCC1", "activity change, negative = inhibition": "-37.7%"}, {"smiles": "CCNC(=O)C1(C)CCCN1C(=O)c1ccc(N(C)C)cc1", "note": "(stereo unspecified)", "activity change, negative = inhibition": "-8.81%"}, {"smiles": "Cc1ccc(C)n1-c1nnc(N2CCC(C(=O)NCc3ccccc3Cl)CC2)s1", "activity change, negative = inhibition": "-16.5%"}, {"smiles": "COc1ccccc1OCc1ccc(C(=O)NC(C)c2ccccc2)o1", "note": "(stereo unspecified)", "activity change, negative = inhibition": "26.2%"}, {"smiles": "COc1ccc(NC(=O)Cn2c(=O)n(CCC(C)C)c(=O)c3cccnc32)cc1Cl", "activity change, negative = inhibition": "-4.37%"}, {"smiles": "COc1ccc(/C=N/Nc2ccccc2C(=O)O)cc1", "activity change, negative = inhibition": "-64.5% (active)"}, {"smiles": "O=C(NCCCc1ccccc1)C(=O)c1c[nH]c2ccccc12", "activity change, negative = inhibition": "21.3%"}, {"smiles": "Cc1cc(C(=O)NNC(=O)CCC2CCCCC2)c(C)o1", "activity change, negative = inhibition": "-17%"}, {"smiles": "CCN(CC(=O)Nc1c(F)cccc1F)C(=O)CN1c2cccc3cccc(c23)S1(=O)=O", "activity change, negative = inhibition": "-81.2% (active)"}, {"smiles": "Cc1ccc(NC(=O)c2cc3cc(C)ccc3n2C)cc1", "activity change, negative = inhibition": "22.1%"}, {"smiles": "COc1cccc(C(=O)NCC(=O)OCc2cc(=O)n3ccsc3n2)c1", "activity change, negative = inhibition": "8.23%"}, {"smiles": "COc1ccc(CNC(=O)COCc2cc(-c3cccs3)on2)cc1OC", "activity change, negative = inhibition": "-28.2%"}, {"smiles": "COc1cc(-n2c(C)nc3cc(C(=O)NCc4ccco4)ccc32)cc(OC)c1OC", "activity change, negative = inhibition": "17.2%"}, {"smiles": "CCOc1ccccc1NC(=O)C1=C(C)Nc2ncnn2C1c1ccc(NC(C)=O)cc1", "note": "(stereo unspecified)", "activity change, negative = inhibition": "4.88%"}, {"smiles": "CC(C)(C)C(=O)COC(=O)c1cc(S(=O)(=O)N2CCCCC2)ccc1N1CCOCC1", "activity change, negative = inhibition": "-11.9%"}, {"smiles": "Cc1ccc(NC(=O)c2ccc(Cl)nc2)cc1S(=O)(=O)N1CCOCC1", "activity change, negative = inhibition": "-8.05%"}, {"smiles": "CCC(=O)N1CCc2cc(S(=O)(=O)NC(Cc3ccccc3)C(=O)NCc3ccccc3)ccc21", "note": "(stereo unspecified)", "activity change, negative = inhibition": "-22.7%"}, {"smiles": "CN1c2ccccc2[C@@]2(CCN=C2N2CCOC2=O)[C@H]1c1cn(C)c2ccccc12", "activity change, negative = inhibition": "7.43%"}, {"smiles": "O=C(CC1N=C2c3ccccc3N=C(SCc3cccc(Cl)c3)N2C1=O)NCc1ccc2c(c1)OCO2", "note": "(stereo unspecified)", "activity change, negative = inhibition": "-15.6%"}, {"smiles": "COc1ccc(CC(=O)N2CC3ON=C(c4c(F)cccc4Cl)C3C2)cc1OC", "note": "(stereo unspecified)", "activity change, negative = inhibition": "-61.7% (active)"}, {"smiles": "CCCCNC(=O)CN1C(=O)NC(Cc2ccccc2)(Cc2ccccc2)C1=O", "activity change, negative = inhibition": "-14.4%"}, {"smiles": "Cc1cc(C)cc(NS(=O)(=O)c2cc3c(cc2C)NC(=O)CO3)c1", "activity change, negative = inhibition": "-26.3%"}, {"smiles": "CCn1cc(C(=O)NCCc2ccccc2)c(=O)c2cc(S(=O)(=O)N3CCCCCC3)ccc21", "activity change, negative = inhibition": "-9.08%"}, {"smiles": "Cc1cc(C(=O)COc2ccccc2[N+](=O)[O-])c(C)n1-c1cccc(S(=O)(=O)N2CCOCC2)c1", "activity change, negative = inhibition": "-89.3% (active)"}, {"smiles": "CCOc1cccc2cc(-c3cn4c(n3)sc3cc(C)ccc34)c(=O)oc12", "activity change, negative = inhibition": "0.706%"}, {"smiles": "COc1cccc(C(=O)Nc2ccc3oc(-c4ccc5ccccc5c4)nc3c2)c1", "activity change, negative = inhibition": "12.9%"}, {"smiles": "c1ccc2c(CSCc3nc4ccccc4[nH]3)cccc2c1", "activity change, negative = inhibition": "-92.5% (active)"}, {"smiles": "COc1cc(Cl)c(C)cc1NC(=O)CSc1nnc(CN2CCCC2)o1", "activity change, negative = inhibition": "-9.81%"}, {"smiles": "Clc1ccc(-n2nnnc2-c2cnc(-c3ccccn3)nc2-c2cccs2)cc1", "activity change, negative = inhibition": "-103% (active)"}, {"smiles": "N#Cc1ccc(C2=CC(=O)C[C@H](c3ccc(Cl)cc3)C2)cc1", "activity change, negative = inhibition": "10.5%"}, {"smiles": "CC1CCC2(CC1)N=C(c1ccccc1)C(=O)N2CC(=O)Nc1ccc(F)c(Cl)c1", "note": "(stereo unspecified)", "activity change, negative = inhibition": "-96% (active)"}, {"smiles": "O=C(COc1ccc(Cl)cc1)N(Cc1ccco1)Cc1ccco1", "activity change, negative = inhibition": "-22.5%"}, {"smiles": "O=C(NCC12CC3CC(CC(C3)C1)C2)c1cc2nc(-c3ccccc3)cc(C(F)(F)F)n2n1", "activity change, negative = inhibition": "-2.2%"}, {"smiles": "COc1ccc(Cn2c(=O)sc3ccccc32)cc1OC", "activity change, negative = inhibition": "-99.8% (active)"}, {"smiles": "CCOC(=O)c1c(C)[nH]c(C)c1C(=O)COC(=O)/C=C/c1cccc([N+](=O)[O-])c1", "activity change, negative = inhibition": "-7.36%"}, {"smiles": "Cc1ccc(C)n1-c1nnc(N2CCC(C(=O)NCc3ccc(F)cc3)CC2)s1", "activity change, negative = inhibition": "29.6%"}, {"smiles": "Cc1cccn2c(=O)c3cc(C#N)c(=NC(=O)c4cccnc4)n(CC4CCCO4)c3nc12", "note": "(stereo unspecified)", "activity change, negative = inhibition": "2.74%"}, {"smiles": "Cc1ccc2nc(CNC(=O)c3ccccc3)[nH]c2c1", "activity change, negative = inhibition": "61%"}, {"smiles": "COc1ccc2cc(-c3nc(Cl)c4c5c(sc4n3)CC(C)CC5)c(=O)oc2c1", "note": "(stereo unspecified)", "activity change, negative = inhibition": "-12.7%"}, {"smiles": "CC1=C(C(=O)Nc2ccccc2Cl)C(c2cccs2)n2ncnc2N1", "note": "(stereo unspecified)", "activity change, negative = inhibition": "-15.8%"}, {"smiles": "O=C(CN1CCSCC1)N/N=C/c1ccc(F)cc1F", "activity change, negative = inhibition": "-10.6%"}, {"smiles": "CN(C)CCCNC(=O)/C=C/c1ccc(OCc2c(F)cccc2Cl)cc1", "activity change, negative = inhibition": "-62.7% (active)"}, {"smiles": "CSc1ncc(C(=O)NCc2ccccc2Cl)c(C(F)(F)F)n1", "activity change, negative = inhibition": "-2.41%"}, {"smiles": "O=C(CCCC(=O)N(CC(=O)NC1CCCC1)Cc1ccccc1Cl)Nc1ccccn1", "activity change, negative = inhibition": "-99.6% (active)"}]}]}
